Test [1] deals with Human papillomavirus type 1a protein E7 (residues 44-93). As to the kind of experiment: HPV1a E7 fragment binders on microarrays, primary screen, biochemical, small-molecule microarray, residues 44-93, 635 nm fluorescence (AID 1108).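 Note: E7 fragment applied at 1 µg/mL in TBST for 1 h at 4 C; score combines spot fluorescence with its signal to noise ratio.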 The note with it: small-molecule microarray binding, fluorescence 635 nm; higher = more signal.
Test [2] in a line: modulators of HCV replicon luciferase signal, primary screen, HCV replication inhibitor project, Huh7 cells, luciferase reporter (AID 1109).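 Note: huh7 hepatoma cells harbouring a luciferase neomycin HCV replicon reporter; luciferase luminescence as measure of HCV replicon replication; test concentration not given here.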 The note with it: 48 h, higher = more signal. (In general: A replicon is a self-replicating genome or part of one, used to study replication in cells.)
Test [3] has as its target Left-right determination factor 2 (Homo sapiens) (UniProt O00292). Nature of the test: LEFTY2 binders on small-molecule microarrays, primary screen, biochemical, small-molecule microarray, 635 nm fluorescence scan (AID 1110). The note with it: LEFTY2 binding, higher = more signal.
For test [4], the target named is Calmodulin-1 (Homo sapiens) (UniProt P0DP23). As to the kind of experiment: CALM1 binders on microarrays, EGTA buffer, profiling panel, biochemical, small-molecule microarray, Cy5-labelled CALM1 (AID 1111).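 Note: labelled calmodulin applied in Tris saline Tween buffer holding calcium plus EGTA and DTT.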 The note with it: Cy5-CALM1 binding fluorescence, higher = more signal.
Test [5] shares this target. As to the kind of experiment: calcium-bound CALM1 binders on microarrays, profiling panel, artefact control for SMM control-protein annotation, biochemical, small-molecule microarray, Cy5-labelled CALM1, plus calcium (AID 1112).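 Note: score merges spot fluorescence with signal to noise from triplicate slides.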 The note with it: Cy5-CALM1 binding fluorescence, higher = more signal.
Test [6] is described as follows: small-molecule microarray binders of probe aWnt5a, primary screen, biochemical, biotinylated probe, 635/667 nm fluorescence (AID 1113).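 Note: score merges 667 nm fluorescence intensity with signal-to-noise per printed feature.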 The note with it: higher = more signal.
The nature of test [7]: small-molecule microarray binders of probe aShh, primary screen, biochemical, biotinylated probe, 635/667 nm fluorescence (AID 1114).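 Note: probe is biotin-labelled aShh protein from a stem cell growth factor screen; measures binding of labelled protein to compounds printed on the slide; score merges feature fluorescence at 667 nm with signal-to-noise.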 The note with it: higher = more signal.
A short description of test [8]: small-molecule microarray binders of probe aNog, primary screen, biochemical, biotinylated probe, 635/667 nm fluorescence (AID 1115).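 Note: probe is biotinylated aNog protein used at 0.15 µg/mL for 1 h at 4 C; z-score combines 667 nm fluorescence of each spot with its signal to noise.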 The note with it: higher = more signal.
Test [9] has as its target Torsin-1A-interacting protein 1 (Homo sapiens) (UniProt Q5JTV8). As to the kind of experiment: LAP1 binders from COS7 cell lysate, primary screen, small-molecule microarray, 635/667 nm fluorescence (AID 1116). The note with it: COS7-hLAP1 lysate binding, 635 nm fluorescence, higher = more signal.
Test [10] has as its target Alpha-bungarotoxin (Bungarus multicinctus) (UniProt P60615). As to the kind of experiment: alpha-bungarotoxin binders on microarray, profiling panel, artefact control for SMM control protein annotation, biochemical, small-molecule microarray, Alexa647 label, 635/667 nm fluorescence (AID 1117). The note with it: alpha-BTX-A647 binding fluorescence, higher = more signal.

SMILES strings stand for the structures.

Chain of Left-right determination factor 2 (Homo sapiens) (O00292 whole entry, looked up): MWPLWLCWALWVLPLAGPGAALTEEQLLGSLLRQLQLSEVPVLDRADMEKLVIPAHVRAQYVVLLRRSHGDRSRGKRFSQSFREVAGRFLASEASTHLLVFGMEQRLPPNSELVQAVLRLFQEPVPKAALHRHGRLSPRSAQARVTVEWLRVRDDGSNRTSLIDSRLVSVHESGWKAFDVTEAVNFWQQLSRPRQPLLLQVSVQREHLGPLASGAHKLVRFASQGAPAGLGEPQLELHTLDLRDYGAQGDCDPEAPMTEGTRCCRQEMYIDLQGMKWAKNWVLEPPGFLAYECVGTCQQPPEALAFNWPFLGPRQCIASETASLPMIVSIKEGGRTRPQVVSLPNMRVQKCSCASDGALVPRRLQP
Chain of Alpha-bungarotoxin (Bungarus multicinctus) (P60615 whole entry, looked up): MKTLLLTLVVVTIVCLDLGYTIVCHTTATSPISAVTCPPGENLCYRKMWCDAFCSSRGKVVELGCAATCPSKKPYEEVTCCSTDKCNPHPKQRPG
Chain of Torsin-1A-interacting protein 1 (Homo sapiens) (Q5JTV8 whole entry, looked up): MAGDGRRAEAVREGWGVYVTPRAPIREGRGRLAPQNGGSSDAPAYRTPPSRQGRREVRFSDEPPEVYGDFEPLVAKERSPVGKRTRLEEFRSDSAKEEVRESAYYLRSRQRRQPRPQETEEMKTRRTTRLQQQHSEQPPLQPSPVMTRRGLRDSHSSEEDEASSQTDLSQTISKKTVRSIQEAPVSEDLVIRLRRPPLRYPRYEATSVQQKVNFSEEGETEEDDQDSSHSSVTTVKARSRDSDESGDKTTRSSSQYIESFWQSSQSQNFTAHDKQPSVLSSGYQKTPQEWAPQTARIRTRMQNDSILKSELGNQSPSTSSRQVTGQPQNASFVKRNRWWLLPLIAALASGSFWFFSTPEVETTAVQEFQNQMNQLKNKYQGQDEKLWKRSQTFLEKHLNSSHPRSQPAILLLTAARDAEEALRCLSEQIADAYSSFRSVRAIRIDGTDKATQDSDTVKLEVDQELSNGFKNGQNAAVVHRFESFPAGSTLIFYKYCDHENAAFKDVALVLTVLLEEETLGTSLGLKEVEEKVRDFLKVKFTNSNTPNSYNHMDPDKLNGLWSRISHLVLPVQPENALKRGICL

Take `C=C(COC)/C(=C/C[C@H](OC(=O)c1ccncc1)c1cccc(OCCO)c1)c1cnc2ccccc2c1`: the composite z-score in [1] is -0.378; in test [3] it was 0.791; in [4], 0.697; in [5], -0.64; in test [6], -0.0944; in test [7] it was 0.235. For the same compound, the composite z-score is -0.145 in test [8], 0.756 in test [9] and 3.02 in test [10]. Moreover, the z-score in [2] was -1.56.

On to `NCCCC[C@@H]1NC(=O)[C@H]2C[C@@H](C(=O)NCc3ccc(F)cc3)[C@@H](c3cccc(OCCO)c3)N2C1=O`, for which the composite z-score in [1] was 1.43; in [3], 1.13; in [4], 0.986; in [5], -0.75; in test [6], 0.0077; in test [7], -0.0119. For the same compound, the composite z-score in test [8] is 0.127; in test [9], 1.92; in [10] it was 0.538. Further, in test [2], the z-score is -2.1.

For `CCCCC(O)C1C=CC2C(=O)NC(=O)C2N1Nc1ccccn1` (stereo not given), the composite z-score was -0.382 in [1]; 0.132 in [3]; -0.0937 in test [4]; -0.466 in test [5]; -0.1 in [6]; 0.25 in test [7]. The composite z-score in test [8] was 0.289; in test [9], 0.233; in [10], 0.275. The z-score in test [2] is -1.11.

On to `O=C1OCCC/C=C\[C@H]2OC34C=CCN(Cc5ccccc5)C(=O)[C@H]3N(CCCCCO)C(=O)[C@@H]4C12` (stereo not given in full), for which the composite z-score in test [1] was -0.486; in test [3] it was -0.296; in test [4], -1; in test [5] it was -0.775; in test [6], -0.169; in test [7], 0.0121. The results for the composite z-score in test [8], in test [9] and in test [10] were 0.0847, 2.22 and -1.57, respectively. The z-score in test [2] was -1.06.

Consider `C=CC[C@@]1(C(=O)N(C)C)N=C(c2ccc(OCCCO)cc2)O[C@@H]1c1ccccc1`, for which the composite z-score in test [1] came out at 0.242; in [3] it was 0.191; in test [4] it was 0.401; in test [5], 0.621; in [6], 0.233; in test [7], 0.246. Besides, the composite z-score in [8] is -0.42; in test [9], 0.961; in test [10], 0.826. The z-score in test [2] is -0.624.

For the compound `C=CC[C@]1(C(=O)NCCCOC)N=C(c2ccc(OCCCO)cc2)O[C@H]1c1ccccc1`, the composite z-score is 1.44 in [1]; -0.916 in test [3]; 0.287 in [4]; -0.484 in [5]; 0.108 in test [6]; -0.0626 in test [7]. Moreover, the composite z-score is 0.328 in [8], 1.03 in test [9] and -0.0901 in [10]. For the same compound, the z-score in [2] is -1.53.

For the compound `CN1C(=O)[C@]2(CCS(=O)(=O)c3ccccc3)N=C(c3ccc(OCCCO)cc3)O[C@@H]2c2ccccc21`, the composite z-score in test [1] was 1.5; in test [3] it was -0.249; in [4] it was 1.11; in test [5], -0.545; in [6], -0.0704; in [7], -0.0119. Also, the figures for the composite z-score in test [8], in test [9] and in [10] were -0.122, 0.0996 and 0.836, respectively. For the same compound, the z-score in [2] was -2.63.

Consider `CC(C)(C)OC(=O)CC[C@]1(C(N)=O)N=C(c2ccc(OCCCO)cc2)O[C@H]1c1ccccc1CN=[N+]=[N-]`, for which the composite z-score is 0.6 in test [1]; -0.63 in test [3]; 2.67 in [4]; 1.73 in test [5]; -0.096 in [6]; 0.84 in [7]. The composite z-score in test [8] is -0.143; in test [9], 2.26; in [10], 1.46. Moreover, the z-score in test [2] worked out at 1.46.

For the compound `C=C(/C(=C/C[C@@H](OC(C)=O)c1ccccc1OCCO)c1cc(C(=O)OC)ccc1OC)C(C)C`, the composite z-score is 0.326 in test [1]; -0.0061 in [3]; 0.543 in test [4]; -0.692 in test [5]; -0.0643 in test [6]; -0.304 in test [7]. Also, the composite z-score was 0.051 in test [8], 0.385 in [9] and -0.598 in [10]. For the same compound, in [2], the z-score is -1.69.

Take `NC(=O)NCC#Cc1ccc2c(c1)[C@]1(C(=O)N2)[C@H](C(=O)N2CCCCCCC2)[C@H]2C(=O)O[C@H](c3ccccc3)[C@H](c3ccccc3)N2[C@@H]1c1ccc(O)cc1`: the composite z-score in test [1] amounted to 0.0787; in test [3] it was 0.953; in [4] it was 2.38; in test [5], 0.509; in [6], 0.754; in test [7] it was 1.54. The figures for the composite z-score in [8], in test [9] and in test [10] were 2.78, 2.19 and 2.01, respectively. The z-score in test [2] was -1.13.

`O=C1C2C=CC(C(O)c3cccc(O)c3)N(Nc3ccccc3F)C2C(=O)N1c1ccccc1` (stereo not given): the composite z-score in test [1] is 0.623; in test [3], -0.31; in [4] it was -0.325; in test [5] it was -0.607; in test [6], -0.0425; in [7], 0.656. The composite z-score in test [8] is -0.261; in [9], -0.165; in test [10], -0.234. Besides, the z-score in test [2] was -2.21.

Turning to `COCC1=C([C@H](O)CCc2ccccc2)[C@H](CO)n2c(=O)n(-c3ccccc3)c(=O)n2C1`, the composite z-score in [1] was -0.253; in test [3], 0.292; in test [4] it was -0.357; in [5] it was -0.764; in test [6], -0.175; in [7] it was -0.0553. Also, the figures for the composite z-score in test [8], in [9] and in [10] were -0.0927, -0.103 and -0.349, respectively. Besides, the z-score in [2] is -0.482.

`CC(C)CNC(=O)[C@@H]1c2ccccc2C(=O)N(Cc2ccccc2Cl)[C@H]1c1ccc(CO)cc1`: the composite z-score in test [1] was 1.07; in test [3] it was -1.09; in [4] it was 0.0642; in [5], -0.116; in [6], -0.244; in test [7], -0.0813. In addition, the values for the composite z-score in test [8], in test [9] and in test [10] were -0.0769, 1.69 and -1.39, respectively. The z-score in [2] was -0.249.

The record behind these values is PubChem BioAssay.
